Compound activity as filed in PubChem BioAssay.
A selection: hits, their analogues and other compounds. The true share with any hit is near 1.1%.
Mtb hypoxia inh – PubChem AID 1159583. M. tuberculosis hypoxia-regulated fluorescent reporter, fluorescence. fluorescence inhibition, % (test concentration not listed). 0.1% of 300,000 active; in the data active means fluorescence inhibition mostly above about 23%, no sharp cut-off; inactive means mostly below about 17%
Sa RN4220 lethal – growth inhibition of S. aureus RN4220, primary screen, OD600; 16 h; inhibition, % (concentration not given with the values); 0.33% of 330,000 active; in the data active means inhibition above about 85%;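 further: plate controls were untreated cells for no effect and reference antibiotic for full effect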
PriA SSB inh – inhibitors of Klebsiella pneumoniae PriA binding to SSB C-terminal tail, primary screen, biochemical, AlphaScreen; PriA–SSB C-terminal tail interaction (Klebsiella pneumoniae); AlphaScreen SSBct-PriA binding, biotinylated peptide; inhibition, % at 33 µM; 0.6% of 430,000 active; AID 1272365, 2023; in the data active means inhibition mostly above about 37%, no sharp cut-off; inactive means mostly below about 20%;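 further: plate controls were negative control peptide for no effect and reference peptide for full effect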
Sa ugtP lethal – growth inhibition of ugtP-null S. aureus, primary screen, RN4220 ugtP deletion, OD600 | 16 h | growth inhibition, % (test concentration not listed) | 0.54% of 330,000 active | AID 1259309, 2017; in the data active means growth inhibition above about 68%;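 further: plate controls were untreated wells for no effect and antibiotic for full effect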
* hit, by the source's call; x = no result given; ! = not active in a repeat.

SMILES	Mtb hypoxia inh	Sa RN4220 lethal	PriA SSB inh	Sa ugtP lethal
CC(=O)N1CCc2c(sc(NC(=O)Cc3ccc(F)cc3)c2C#N)C1	-5	4	60*	-2
O=C(NCCn1ccnc1-c1ncccn1)c1ccc2c(c1)OCO2	x	x	93*	x
CCCN1CCCc2cc(CCNC(=O)C(=O)Nc3ccc(C(C)C)cc3)ccc21	x	x	23	x
O=C(COC(=O)c1ccc(O)cc1O)Nc1nnc(-c2ccccc2)o1	1	4	57*	0
COc1cc(-c2cc(C(=O)NCC3CCCN3c3ccccc3)[nH]n2)cc(OC)c1OC (configuration not stated)	x	x	59*	x
CCOc1ccc(C(=O)Nc2ccccc2-c2cn3ccsc3n2)nn1	x	x	-3	x
COC(=O)c1c(Cl)c2n3ccccc3c(C)c(-c3ccccc3)c-2c1C(=O)OC	9	10	-4	-13
CC(=O)OCC1=C(C(=O)O)N2C(=O)C(NC(=O)CCn3nc(C(F)(F)F)c(Br)c3C3CC3)C2SC1 (configuration not stated)	x	100*	-14	100*
CN1CCN(C(=O)c2cccc(-c3cc(O)c4ncccc4c3)c2)CC1	17	6	37	0
Cn1nc(C(=O)OCC(=O)NCc2ccc(Cl)cc2)c2ccccc2c1=O	31*	4	-12	4
CSc1ccccc1-c1nnc(NC(=O)Cc2cccc3ccccc23)o1	x	x	-7	x
Cc1ccc(-c2nc3ccccn3c2NCc2ccc3c(c2)OCO3)cc1	6	2	45*	-4
Cc1cc(C(=O)N/N=C\c2cccs2)n[nH]1	x	x	-1	x
O=C(C[n+]1ccccc1)NN=Cc1cc(Br)cc(Br)c1O	21	7	57*	24
Fc1ccc(NC(=S)Nc2ccc3nccnc3c2)cc1	0	0	45*	-3
COc1cccc(-c2nnc(NC(=O)c3ccccc3Br)o2)c1	5	9	-15	11
O=C(CCCS(=O)(=O)c1ccc(Cl)cc1)Nc1nc(-c2ccccn2)cs1	x	x	33*	x
Cc1cc(=O)[nH]cn1	x	x	-15	x
COc1ccc(NC(=O)Cn2cc(C(=O)c3ccc(Cl)cc3)c(=O)c3cc(OC)ccc32)c(OC)c1	x	x	-8	x
O=C(Nc1ccccc1Cl)C(Cl)=C(Cl)S(=O)c1ccccc1 (configuration not stated)	x	101*	x	100*
O=C(Nc1nc(-c2ccccn2)cs1)c1ccccc1F	x	x	94*	x
Cc1nnc(SCC(=O)NC2CCCCC2)n1-n1cccc1	x	x	-9	x
Nc1c(O)ccc2cccnc12	x	x	30	x
CCN(Cc1ccccc1)S(=O)(=O)c1ccc(C(=O)N(CCCN(C)C)c2nc3ccc(F)cc3s2)cc1	4	-5	37*!	-17
CC(C)(C)c1ccc(NC(=O)c2ccccc2)c([N+](=O)[O-])c1	-2	1	59*	7
SMILES	Mtb hypoxia inh	Sa RN4220 lethal	PriA SSB inh	Sa ugtP lethal
CN(O)/C=c1/ccc2c(n1)C(=O)C=CC=2	x	4	x	2
Cn1c(=O)oc2cc(S(=O)(=O)N3CCCC(C(=O)NCC4COc5ccccc5O4)C3)ccc21 (configuration not stated)	10	3	104*	13
CN1CCCc2cc(CCNC(=O)c3ccc(C(F)(F)F)cc3)ccc21	x	x	-2	x
O=C(O)CCc1ccc(C(F)(F)F)cc1	x	x	1	x
COc1ccc(/C=C/C(=O)NC(=S)Nc2ccccn2)cc1	13	0	38*	8
CCCc1ccc(Oc2c(-c3ccc(O)c(C)c3O)n[nH]c2C)cc1	5	77	6	97*
O=C(Cn1[nH]c(=O)ccc1=O)Nc1nc(-c2ccccn2)cs1	x	x	97*	x
O=C(CCc1ccc(Oc2cc([N+](=O)[O-])cc([N+](=O)[O-])c2)cc1)N1CCCCC1	x	-1	45*	8
Cc1ccnc(Nc2ccc(NCCNC(=O)Nc3ccc(F)c(Cl)c3)nn2)c1	x	x	96*	x
Cc1cccc2sc(N(CCCN(C)C)C(=O)c3sc4ccccc4c3Cl)nc12	8	7	40*!	-25
O=C(Nc1nc(-c2ccccn2)cs1)c1ccco1	10	8	49*	-5
CN1CCN(c2ccc(NC(=S)NC(=O)c3cccc4c(Br)cccc34)cc2)CC1	-2	-1	37	56
N#CC(=Cc1ccc(O)c([N+](=O)[O-])c1)c1nc2ccccc2s1	x	96*	x	97*
C#CCn1c(=NC(=O)CN2C(=O)c3ccccc3C2=O)sc2cccc(OCC)c21	x	x	-7	x
CCCC(=O)NC(=S)Nc1ccc(S(=O)(=O)Nc2ccc(OCC)cc2)cc1	3	7	-7	88*
Cn1nc2c(c1NC(=O)/C=C/c1ccccc1Cl)CCC2	x	x	1	x
Cn1nc(CN(Cc2ccco2)S(=O)(=O)C2CC2)c2c1CCC2	x	x	-6	x
CC(=O)CC1(O)C(=O)N(Cc2ccccc2)c2ccccc21 (configuration not stated)	5	3	-19	-7
Cc1ccc2cc(CCNC(=S)NCCn3ccc4ccccc43)c(=O)[nH]c2c1	x	x	46*	x
O=C(Nc1nc(-c2ccccn2)cs1)c1ccno1	x	x	125*	x
Cc1[nH]n(-c2ccc(Br)cc2)c(=O)c1C=NNC(=O)c1ccccc1	3	94*	-6	97*
COc1ccc(N2CC(C(=O)N3CCN(c4ccccc4F)CC3)CC2=O)cc1 (configuration not stated)	-1	2	-1	-1
Cc1ccc(C(=O)OCC(=O)N2CCC(c3ccccc3)=N2)c(C)c1	-8	4	-12	0
CCCN(CCC)S(=O)(=O)c1ccc(C(=O)Nc2nnc(-c3cc(OC)cc(OC)c3)o2)cc1	x	55	-14	21
CC(=O)N1CCN(c2ccc(NC(=S)NC(=O)c3ccccc3)cc2)CC1	9	0	-5	93*
SMILES	Mtb hypoxia inh	Sa RN4220 lethal	PriA SSB inh	Sa ugtP lethal
COc1ccc(N2C[C@@H](NS(C)(=O)=O)CC2=O)cc1	x	x	-11	x
Cc1ccc(NC(=O)c2ccccc2)c([N+](=O)[O-])c1	x	x	57*	x
O=C(Nc1ccc(Cl)c(Cl)c1)N1CCCCCC1	0	-5	-6	-8
COC(=O)c1ccc2c(c1)C(=O)/C(=C/c1cn(-c3ccccc3)nc1-c1ccc(OC)c(F)c1)O2	x	x	-6	x
O=C(COc1ccccc1Cl)Nc1nnc(S(=O)(=O)N2CCCC2)s1	6	1	85*	14
Cc1ccc(C(N)=NOC(=O)c2ccc3ccccc3c2)cc1	x	x	0	x
O=C(NCCN1Cc2cc(Cl)ccc2OCC1=O)c1cnccn1	x	x	50*	x
CCOc1ccc2nc(N3C(=O)/C(=C/c4ccccc4)NC3=S)sc2c1	4	8	3	94*
O=C(c1ccc(F)cc1Cl)N1CCC(Oc2ccc(Cl)cn2)CC1	x	x	-4	x
COc1nn(C)cc1C(=O)Nc1ccc(C(=O)N2CCN(c3cccc(C(F)(F)F)c3)CC2)cc1	x	x	1	x
COCCCNc1nc2cc(OC)c(OC)cc2c2nc(-c3ccccc3)nn12	-6	25	1	11
O=C(c1nc2ccccc2s1)N(CCn1cccn1)c1nc2ccccc2s1	x	x	0	x
COc1ccc(CCNC(=O)N2CCC(c3nn(C)c(=O)n3C3CC3)CC2)cc1	x	x	6	x
CCC[C@@H]1C[C@@H](C(=O)NC(C(C)Cl)[C@H]2O[C@H](SC)[C@H](O)[C@@H](O)[C@H]2O)N(C)C1 (some centres not stated)	x	x	-10	x
COc1cccc(CNC(=O)Cc2csc(Nc3cc(OC)ccc3OC)n2)c1	x	x	22*	x
